# Compound activity as filed in PubChem.
# Sampled rows, rich in hits. Any-hit rate of the full collection: about 1.9%.
# PREPL inh: PREPL enzyme inhibitors, primary screen, biochemical, fluorescence polarization; hit rate 0.68% among 320,000; inhibition, % at 5.96 µM; Prolyl endopeptidase-like (Homo sapiens), Q4J6C6; AID 2751, 2010; recombinant PREPL, fluorescence polarization activity-based probe; in the data active means inhibition above about 43%
# Fam108B counter: mouse Fam108B serine hydrolase inhibitors, primary screen, counter-screen for RBBP9 inhibitor project, biochemical, fluorescence polarization; AID 1947, 2009; inhibition, % at 9.51 µM; hit rate 0.33% among 300,000; recombinant Fam108B, FP-Rh probe fluorescence polarization;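 active means inhibition above the screen mean inhibition plus 3 SD, computed separately per campaign, cut at about 18% in these data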;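 further: inhibitors lower polarization as less probe binds the enzyme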
# LYPLA1 counter: LYPLA1 inhibitors, primary screen, counter-screen for PME1 inhibitor project, biochemical, fluorescence polarization, FP-Rh probe ABPP. recombinant LYPLA1. inhibition, % at 5.9 µM. hit rate 0.16% among 320,000. AID 2174, 2009;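 active means inhibition above the mean of all tested compounds plus 3 SD, set per campaign, cut at about 14% in these data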;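 further: inhibitors block serine hydrolase probe labeling of LYPLA1 so polarization falls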
# Target sequence (O75608 whole entry, looked up): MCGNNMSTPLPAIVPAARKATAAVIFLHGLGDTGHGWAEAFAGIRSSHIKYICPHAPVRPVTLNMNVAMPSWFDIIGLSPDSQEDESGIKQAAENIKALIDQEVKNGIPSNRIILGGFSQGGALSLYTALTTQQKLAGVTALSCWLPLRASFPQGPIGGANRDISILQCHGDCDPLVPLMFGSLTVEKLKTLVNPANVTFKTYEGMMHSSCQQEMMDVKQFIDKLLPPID
# GSTO1 counter: inhibitors of recombinant GSTO1, primary screen, counter-screen for RBBP9 inhibitor project, biochemical, fluorescence polarization; Glutathione S-transferase omega-1 (Homo sapiens), P78417; activity-based probe fluorescence polarization; inhibition, % at 5.96 µM; hit rate 1.1% among 300,000; AID 1974, 2009;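 active means inhibition above the campaign mean inhibition plus 3 SD, cut at about 35% in these data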
# Target sequence (P78417 whole entry, looked up): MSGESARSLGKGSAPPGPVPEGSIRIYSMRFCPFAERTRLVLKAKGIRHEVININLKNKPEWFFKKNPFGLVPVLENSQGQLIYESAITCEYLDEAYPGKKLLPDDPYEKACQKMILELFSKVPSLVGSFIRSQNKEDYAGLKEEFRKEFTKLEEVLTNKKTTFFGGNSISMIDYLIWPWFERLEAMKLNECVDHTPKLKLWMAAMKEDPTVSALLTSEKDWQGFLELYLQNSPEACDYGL
# PME-1 primary: PME-1 inhibitors via competitive probe labeling, primary screen, biochemical, fluorescence polarization, FP-Rh probe, HTS | recombinant PME-1 | inhibition, % at 5.9 µM | hit rate 0.53% among 320,000 | AID 2130, 2009;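 active means inhibition above the campaign mean of all compounds plus 3 SD, cut at about 26% in these data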;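 further: competitive labeling of PME-1 active site by serine hydrolase directed probe; inhibitors block probe labeling so polarization falls and inhibition rises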
# LYPLA2 inh: LYPLA2 inhibitors, primary screen, counter-screen for PME1 inhibitor project, biochemical, fluorescence polarization, FP-Rh probe ABPP; Acyl-protein thioesterase 2 (Homo sapiens), O95372; recombinant LYPLA2; inhibition, % at 5.9 µM; hit rate 0.38% among 320,000;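 active means inhibition above the screen-wide mean plus 3 SD, limit set per campaign, cut at about 26% in these data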
# GSTO1 confirm: GSTO1 inhibitor hit confirmation, counter-screen for RBBP9 inhibitor project, biochemical, fluorescence polarization, triplicate | hit rate 54% among 2,400 | AID 2176, 2009 | inhibition, % at 5.96 µM | recombinant GSTO1, probe fluorescence polarization | shares compounds with GSTO1 counter;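 active means inhibition above the primary screen's cutoff, its mean inhibition plus 3 SD, cut at about 35% in these data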;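 further: loss of polarization as inhibitors block binding of rhodamine sulfonate ester activity probe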
# GSTO1 ABPP inh: inhibitors of purified human GSTO1, late-stage follow-up, biochemical, gel ABPP, SE-Rh probe, percent inhibition; hit rate 30% among 130; inhibition, % at 1 µM; shares compounds with GSTO1 counter; recombinant GSTO1, gel ABPP SE-Rh probe fluorescence;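 active means inhibition of the enzyme GSTO1 above about 75%, limit read from the data; inactive means inhibition below that limit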
# Hits are given with their value; n = inactive; x = no result shown.
SMILES,PREPL inh,Fam108B counter,LYPLA1 counter,GSTO1 counter,PME-1 primary,LYPLA2 inh,GSTO1 confirm,others
COc1cccc(NC(=O)C2CC(=O)N(C)C(=Nc3cccc(F)c3)S2)c1 (stereo not given),n,n,n,n,n,n,x,
Cc1ccc(NC(=O)CCNC(=O)c2ccccc2Cl)cc1S(=O)(=O)N1CCOCC1,n,x,n,x,n,n,x,
C=CCN=c1scc(C)n1/N=C/c1ccc(O)c(O)c1,n,n,n,95.5,n,n,n,
Cn1nc(C(=O)NCC2CCCO2)c2ccccc2c1=O (stereo not given),n,n,n,74.6,n,n,n,
Cc1ccc(S(=O)(=O)NCC(=O)NCC(=O)N2CCC(C)CC2)cc1,n,n,n,n,n,n,x,
Cc1cccc2c(N=Nc3ccccc3)c(O)[nH]c12,n,n,n,n,n,n,x,
CCN(CC)C(=O)c1ccc(N)cc1,n,n,n,42.9,n,n,n,
O=c1[nH]c(COc2ccc(Cl)cc2Br)nc2ccccc12,n,n,n,n,n,n,x,
COc1cccc(C(c2c(C)[nH]n(-c3ccccc3)c2=O)c2c(C)[nH]n(-c3ccccc3)c2=O)c1OC,n,n,n,64,n,n,n,
COC(=O)c1ccc(N2CCN(C(=O)C3CC3)CC2)c([N+](=O)[O-])c1,n,n,n,n,n,n,x,
O=C1C(Cl)=C(NCCCO)C(=O)c2ccccc21,n,n,n,62,n,n,n,
Cc1cccc(N2CCN(c3ccc(N4C(=O)CCCC4=O)cc3[N+](=O)[O-])CC2C)c1 (stereo not given),n,n,n,n,n,n,x,
Cc1nc(C(=O)Nc2ccc(Cl)cc2)sc1C1(C)CC(c2cccc([N+](=O)[O-])c2)=NO1 (stereo not given),n,n,n,n,n,n,x,
COc1cc(/C=C/C(=O)O)cc(S(=O)(=O)NCCCC(=O)O)c1OC,n,n,n,n,n,n,x,
O=C(O)c1cccc(NC2=C(N3CCOCC3)C(=O)c3ccccc3C2=O)c1,n,n,n,46.7,n,n,n,
CCC(C(=O)NC1CC1)n1nc(C)c2c(C)n(-c3ccccc3)nc2c1=O (stereo not given),n,n,n,n,n,n,x,
CCNc1nc(NCC)nc(N/N=C/c2ccc(O)c(O)c2)n1,n,n,n,38.2,n,n,n,
CCOc1cccc(CNc2ccc(O)cc2)c1OCc1ccc(Cl)cc1Cl,n,n,n,78,n,n,n,
O=C1NC(=O)/C(=C\c2ccc(Oc3ccc([N+](=O)[O-])cn3)cc2)S1,n,n,n,n,n,n,x,
Oc1ccccc1Oc1ncc(Br)c(Cl)n1,n,n,n,48.8,n,n,n,
Cc1ccc2[nH]c3c(c2c1)CCCC3NC(=O)CCl (stereo not given),n,n,n,93.4,n,n,98.9,
CN(C)c1ccc(NC2=C(Cl)C(=O)c3ccccc3C2=O)cc1,n,n,n,94,n,n,89,
CCOC(=O)c1ccc(NC(=O)C(=O)NCc2ccncc2)cc1,n,n,n,n,n,n,x,
Cc1cccc(CCN2C(Nc3ccccc3)=NC[C@@H]2CC(C)C)c1,n,n,n,n,n,n,x,
COc1ccc(C2CC(=O)N(C)c3ccccc3S2)cc1 (stereo not given),n,n,n,47,n,n,n,
COc1ccc(C(=O)Nc2ccc(O)c3ccccc23)cc1,n,n,n,49.3,n,n,n,
O=c1c2ccccc2ncn1CCOc1ccccc1[N+](=O)[O-],n,n,n,n,n,n,x,
O=C1C(NS(=O)(=O)c2cccs2)=C(N2CCOCC2)C(=O)c2ccccc21,n,n,n,n,n,n,x,
